Consider 31 compounds from PubChem BioAssay (Tox21).

Results filed as inconclusive are left out. Active and inactive are the calls of the source. Unless noted, the call rests on the fitted dose curve.

Experiment [1] can be described thus: qHTS assay to identify small molecule agonists of the vitamin D receptor (VDR) signaling pathway - cell viability counter screen (AID 743224; active means well fitted curve in the direction sought with a large enough effect in the repeat runs; an effect the other way counts as inactive or inconclusive; further: nearly all actives have a fitted effect of over 50% in size; further: potency means the concentration at half of the fitted maximal effect). The procedure, abridged:
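Cells: VDR-bla, 2,000/well, settled 4 h. Treatment: compounds in DMSO, 16 h, 37C/5% CO2. Readout: CellTiter-Glo luminescence after 30 min RT.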
In general terms: In qHTS, concentration-response curves come from the screen itself.

Experiment [2] can be described thus: qHTS assay to identify small molecule antagonists of the vitamin D receptor (VDR) signaling pathway - cell viability counter screen (AID 743225; active means well fitted curve in the direction sought with a large enough effect in the repeat runs; an effect the other way counts as inactive or inconclusive; further: nearly all actives have a fitted effect of over 50% in size). In a few lines:
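Parallel cytotoxicity test: VDR-UAS-bla HEK 293T, 3 nM (final) 1-alpha,25-dihydroxyvitamin D3 with test compound, 16 h, 37C. Endpoint is CellTiter-Glo luminescence in the same wells.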

Experiment [3] in a line: qHTS assay to identify small molecule agonists of the NFkB signaling pathway - cell viability counter screen (AID 1159515). Further: series mostly up to about 61 µM; nearly all actives have a fitted effect of over 55% in size. In a few lines:
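Cells are seeded (2,000 NFkB-bla ME-180 per well), rested overnight, and dosed with DMSO-dissolved compounds for 5 hr at 37 C. Viability is then read by CellTiter-Glo luminescence after 30 min at room temperature.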

A short description of experiment [4]: qHTS assay to identify small molecule agonists of the endoplasmic reticulum stress response signaling pathway (AID 1159516; active means well fitted activation curve with a large enough effect in the signal ratio in the repeat runs, not every such curve was filed as active; the % refers to the signal ratio; further: potency means the concentration at half of the fitted maximal effect). In a few lines:
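Cells are seeded at 1,500 per well and incubated overnight. Compounds in DMSO are added for 5 hr at 37 C, then beta-lactamase FRET substrate for 2 hr at room temperature, and fluorescence at 460 and 530 nm is measured.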

Experiment [5] can be described thus: qHTS assay to identify small molecule agonists of the endoplasmic reticulum stress response signaling pathway - cell viability counter screen (AID 1159517).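 Further: HeLa cells carrying an ER stress response element beta-lactamase reporter; series mostly up to about 61 µM; nearly all actives have a fitted effect of over 50% in size.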 In a few lines: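 In parallel with the ESRE reporter read, cytotoxicity was scored by CellTiter-Glo luminescence (30 min, room temperature) on HeLa ESRE-bla cells dosed for 5 hr.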
Experiment [6] is described as follows: qHTS assay to identify small molecule agonists of the AP-1 signaling pathway - cell viability counter screen (AID 1159525). Further: nearly all actives have a fitted effect of over 55% in size. In a few lines:
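Same-well cytotoxicity counter screen of the Tox21 10K library in ME-180 cells. The readout is ATP-dependent luminescence after 5 h compound treatment. Data are normalised to DMSO and tetra n-octyl ammonium bromide controls.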

The nature of experiment [7]: qHTS assay to identify small molecule agonists of the AP-1 signaling pathway (AID 1159526). Further: potency means the concentration at half of the fitted maximal effect.
For experiment [8], the target named is Retinoic acid receptor RXR-alpha (Homo sapiens) (UniProt P19793). Nature of the experiment: qHTS assay to identify small molecule agonists of the RXR signaling pathway (AID 1159527). Further: nearly all actives have a fitted effect of over 35% in size. Further: potency means the concentration at half of the fitted maximal effect. The procedure, abridged: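 16 hr incubation of compound-treated RXR-alpha-UAS-bla HEK 293T cells (2% charcoal-stripped FBS, 37 C) preceded a 2 hr room-temperature LiveBLAzer FRET substrate step and blue/green fluorescence measurement.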

For experiment [9], the target named is Nuclear receptor ROR-gamma (Homo sapiens) (UniProt P51449). Nature of the experiment: qHTS assay to identify small molecule antagonists of the retinoid-related orphan receptor gamma (ROR-gamma) signaling pathway (AID 1159521; active means well fitted curve in the direction sought with a large enough effect in the repeat runs; an effect the other way counts as inactive or inconclusive; further: nearly all actives have a fitted effect of over 50% in size; further: potency means the concentration at half of the fitted maximal effect). In a few lines:
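Decreased RORE-driven luciferase luminescence indicates antagonism. Tet-on RORγ CHO cells received compound, then 1 uM final doxycycline 2 h later; signal read after 16 h incubation.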

Experiment [10] in a line: qHTS assay to identify small molecule antagonists of the retinoid-related orphan receptor gamma (ROR-gamma) signaling pathway - cell viability counter screen (AID 1159520; active means well fitted curve in the direction sought with a large enough effect in the repeat runs; an effect the other way counts as inactive or inconclusive; further: nearly all actives have a fitted effect of over 50% in size). In a few lines:
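Tet-on ROR gamma CHO cells were given compounds for 2 hr, then doxycycline hyclate at 1 uM final, and incubated 16 hr at 37 C. Viability was measured as ATP content by CellTiter-Glo luminescence.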

Chain of Retinoic acid receptor RXR-alpha (Homo sapiens) (P19793 whole entry, looked up): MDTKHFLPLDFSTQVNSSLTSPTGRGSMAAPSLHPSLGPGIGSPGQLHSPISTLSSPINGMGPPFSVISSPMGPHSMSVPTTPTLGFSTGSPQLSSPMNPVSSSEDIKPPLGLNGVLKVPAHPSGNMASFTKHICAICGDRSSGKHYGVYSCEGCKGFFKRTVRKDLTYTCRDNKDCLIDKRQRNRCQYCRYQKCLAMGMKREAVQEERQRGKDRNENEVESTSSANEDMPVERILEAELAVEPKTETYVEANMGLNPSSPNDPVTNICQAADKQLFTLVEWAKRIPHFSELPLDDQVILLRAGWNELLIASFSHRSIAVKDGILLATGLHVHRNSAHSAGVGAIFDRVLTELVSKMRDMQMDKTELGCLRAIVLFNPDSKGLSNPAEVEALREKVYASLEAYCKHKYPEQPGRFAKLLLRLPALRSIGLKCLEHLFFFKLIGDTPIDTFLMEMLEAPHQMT

For `O.O.O.O.O.O.O=S(=O)([O-])[O-].[Ni+2]`, the Potency result in [1], in experiment [2], in experiment [3], in experiment [4], in experiment [5] and in experiment [6] was “inactive” throughout. Also, the Potency result in [7] and in experiment [8] was “inactive” each time.

As for `COC(=O)N(OC)c1ccccc1COc1ccn(-c2ccc(Cl)cc2)n1`, the Potency result in experiment [3], in experiment [4], in [5] and in [6] was “inactive” throughout. In experiment [9], the Potency was 0.273 µM (active).

With `COP(=S)(OC)Oc1nc(Cl)c(Cl)cc1Cl`, the Potency entry in experiment [1], in [2], in [3], in [4], in [5] and in experiment [10] was “inactive” in each case. For the same compound, the Potency result in [6] is “inactive”.

As for `CC(=O)[O-].CC(=O)[O-].O.O.O.[Pb+2]`, the Potency entry in experiment [1], in experiment [2], in experiment [3], in experiment [5], in experiment [6] and in experiment [7] was “inactive” each time. Further, the Potency result in [8] was “inactive”. Moreover, the Potency in experiment [4] is 0.0776 µM (active).

Consider `C[N+]1(C)[C@@H]2CC[C@H]1CC(OC(=O)C(CO)c1ccccc1)C2` (some centres not stated), for which the Potency entry in experiment [1], in experiment [2], in experiment [3], in experiment [4], in experiment [5] and in [10] was “inactive” in each case. In addition, the Potency entry in experiment [6] and in [7] was “inactive” throughout.

For `COc1ccc(Cc2nccc3cc(OC)c(OC)cc23)cc1OC`, the Potency result in experiment [1], in experiment [2], in [3], in [4], in [5] and in experiment [6] was “inactive” throughout. The Potency result in experiment [7] and in experiment [8] was “inactive” each time. In experiment [9], the Potency is 4.22 µM (active).

Turning to `FC(F)C(F)(F)OCC(Cn1cncn1)c1ccc(Cl)cc1Cl` (configuration not stated), the Potency entry in experiment [2], in experiment [3], in [4], in experiment [5], in [6] and in experiment [7] was “inactive” each time. Also, the Potency result in experiment [8] was “inactive”.

In the case of `CC(=O)O.CC(=O)O.CC(=O)O.CC(=O)O.CC(=O)O.CC(=O)O.CC(=O)O.O.O.[Cr].[Cr].[Cr]`, the Potency result in [1], in [2], in experiment [3], in [4], in [5] and in [10] was “inactive” each time. The Potency entry in experiment [6] and in [7] was “inactive” throughout.

`Oc1cccc(Cl)c1Cl`: the Potency result in [1], in experiment [2], in experiment [3], in experiment [4], in experiment [5] and in [10] was “inactive” each time. For the same compound, the Potency entry in experiment [6] is “inactive”.

For the compound `CC(=O)C(Cl)C(=O)N(C)C` (configuration not stated), the Potency result in experiment [1], in [2], in [3], in experiment [4], in experiment [5] and in experiment [6] was “inactive” throughout. Moreover, the Potency entry in experiment [7] and in experiment [8] was “inactive” throughout.

As to `N#CSCc1ccccc1`, the Potency entry in experiment [1], in experiment [2], in experiment [3], in experiment [4], in experiment [5] and in experiment [10] was “inactive” throughout. The Potency entry in [6] and in experiment [7] was “inactive” throughout.

Take `CC(Cc1ccccc1)N(C)Cc1ccco1` (configuration not stated): the Potency entry in experiment [1], in experiment [2], in [3], in [4], in experiment [5] and in experiment [10] was “inactive” in each case. Moreover, the Potency result in experiment [6] and in experiment [8] was “inactive” in each case.

With `CSSC`, the Potency entry in experiment [1], in [2], in experiment [3], in experiment [4], in [5] and in experiment [9] was “inactive” throughout. Besides, the Potency result in [6] was “inactive”.

Consider `CCCN`, for which the Potency result in [1], in [2], in experiment [3], in experiment [4], in experiment [5] and in experiment [10] was “inactive” throughout. Also, the Potency entry in [6] and in experiment [7] was “inactive” throughout.

With `O=S(=O)(NS(=O)(=O)C(F)(F)F)C(F)(F)F`, the Potency result in experiment [1], in experiment [2], in [3], in [4], in [5] and in [10] was “inactive” in each case.

As for `N#Cc1ccc(N(CC(N)=O)CC(F)(F)F)cc1C(F)(F)F`, the Potency entry in [1], in experiment [2], in experiment [3], in [4], in [5] and in experiment [6] was “inactive” each time. For the same compound, the Potency entry in experiment [7] and in [8] was “inactive” in each case.

Regarding `O=[N+]([O-])c1cccc2cccc([N+](=O)[O-])c12`, the Potency entry in [1], in experiment [2], in [3], in [4], in experiment [5] and in experiment [9] was “inactive” throughout. Also, in [7], the Potency result is “inactive”.

As for `CCOP(=S)(NC(C)C)Oc1ccccc1C(=O)OC(C)C` (configuration not stated), the Potency entry in experiment [1], in experiment [2], in experiment [3], in experiment [4], in [5] and in experiment [7] was “inactive” throughout. In addition, the Potency in [9] is 21.7 µM (active).

For `O=S1(=O)OCC2C(CO1)C1(Cl)C(Cl)=C(Cl)C2(Cl)C1(Cl)Cl` (configuration not stated), the Potency in experiment [1] was 49 µM (active); in experiment [9], 19.3 µM (active). Moreover, the Potency entry in experiment [3], in [4] and in experiment [5] was “inactive” each time.

In the case of `CCN(CC)C(=O)N[C@@H]1C=C2c3cccc4[nH]cc(c34)C[C@@H]2N(C)C1`, the Potency entry in [1], in [2], in experiment [3], in experiment [4], in experiment [5] and in experiment [10] was “inactive” throughout. Further, the Potency result in experiment [6] and in experiment [7] was “inactive” throughout.

On to `c1ccc2nc(N3CCNCC3)ccc2c1`, for which the Potency result in [1], in experiment [2], in experiment [3], in experiment [4], in [5] and in [10] was “inactive” each time. The Potency entry in experiment [6] and in experiment [7] was “inactive” each time.

Consider `O=C(NC(=O)c1c(F)cccc1F)Nc1ccc(Oc2ccc(C(F)(F)F)cc2Cl)cc1F`, for which the Potency result in experiment [2], in experiment [3], in experiment [4], in [5] and in experiment [6] was “inactive” each time. The Potency in experiment [9] was 24.3 µM (active).

Regarding `CCCC[N+]1(C)CCCC1` (tested in a mixture with another compound), the Potency result in experiment [1], in experiment [2], in experiment [3], in experiment [4], in [5] and in experiment [10] was “inactive” throughout. For the same compound, the Potency result in experiment [6] and in [7] was “inactive” each time.

Turning to `CN1C2CCC(C)(C)C1CC(OC(=O)C(O)(c1cccs1)c1cccs1)C2` (configuration not stated), the Potency result in experiment [1], in experiment [2], in experiment [3], in experiment [4], in [9] and in [6] was “inactive” in each case. The Potency entry in [7] and in experiment [8] was “inactive” each time.

As for `CCCCC(CC)COC(=O)OOC(C)(C)C` (configuration not stated), the Potency entry in experiment [1], in [2], in experiment [3], in experiment [4], in experiment [10] and in [9] was “inactive” throughout. The Potency entry in experiment [6] and in experiment [7] was “inactive” each time.

`O=C(O)CCCCCCNC1c2ccccc2CCc2ccccc21`: the Potency entry in [1], in experiment [2], in [3], in experiment [5], in [10] and in [9] was “inactive” throughout. Also, the Potency result in [6] and in [8] was “inactive” each time. Further, the Potency in experiment [7] was 10.7 µM (active).

Regarding `CC(=O)[O-].CC(=O)[O-].[Co+2]`, the Potency result in experiment [1], in experiment [2], in experiment [3], in experiment [4], in experiment [6] and in experiment [7] was “inactive” in each case.

As for `Cc1cc(C2CC2)nc(Nc2ccccc2)n1`, the Potency result in experiment [2], in [3], in [4] and in experiment [9] was “inactive” throughout.

`CN=C=O`: the Potency result in experiment [1], in [2], in [3], in experiment [4], in [10] and in [9] was “inactive” in each case. Besides, the Potency result in experiment [6] and in experiment [7] was “inactive” throughout.

Take `Nc1ccccc1-c1ccccc1`: the Potency entry in experiment [1], in experiment [2], in experiment [3], in experiment [4], in experiment [10] and in experiment [9] was “inactive” in each case. Further, the Potency entry in experiment [6] and in experiment [7] was “inactive” in each case.

Take `Cc1c([N+](=O)[O-])c(C)c([N+](=O)[O-])c(C(C)(C)C)c1[N+](=O)[O-]`: the Potency result in [1], in experiment [3], in experiment [4], in experiment [10], in experiment [6] and in experiment [7] was “inactive” throughout. Besides, the Potency in [8] is 12.3 µM (active).
